Screening results (PubChem BioAssay)
Compounds with a hit are over-represented: about 11% of the library has one in this group of screens.
Insulin prom inh: inhibitors of insulin promoter-driven GFP, primary screen, imaging, TRM-6 cells (human fetal islet line), eGFP reporter, cell count. reporter expression induced with tamoxifen. inhibition, % at 2 µM. 130,000 compounds, 0.9% hits. AID 1273, 2008;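 active means inhibition above the mean plus 3 SD, with well images judged a real hit on visual review, cut at about 60% in these data, passing the limit was not always enough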
Insulin prom up: insulin promoter activators in MIN6 cells, imaging, high-content screening, mouse beta cells; MIN6 insulin promoter-GFP reporter; active compounds read high; z-score at 5 µM; 190,000 compounds, 0.3% hits;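 active means z-score above 3 at 5 µM with at least 500 cells counted in the well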
WT yeast gro inh: growth inhibition of WT strain, primary screen, mitochondrial fusion inhibitor project, WT and mutant strains, chemical genetic | mitochondrial fusion phenotypic screen | inhibition, % at 10 µM | 190,000 compounds, 2.1% hits; in the data active means inhibition above about 58%; tested in S. cerevisiae
Autophagy HCS: autophagy modulators in MEF cells, primary screen, imaging, high-content, MEF GFP-LC3; MEF GFP-LC3 puncta imaging; test concentration mostly 10 µM; 190,000 compounds, 0.98% hits; calls only at 10 µM (by protocol);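 active means percentage of spot-positive cells more than 3 SD above its plate mean, without a fluorescence outlier flag or 80% toxicity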;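 further: spot-positive cell cutoff set from DMSO-treated cells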
L major viab: Leishmania major promastigote growth inhibition, primary screen. Leishmania major promastigotes, resazurin fluorescence viability. AID 1063, 2008. inhibition, % at 10 µM. 200,000 compounds, 9% hits; in the data active means inhibition above about 50%;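 further: promastigotes grown with compound for 44 hours at 28 °C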
Active calls of the source: *; i = inactive; u = inconclusive; x = not tested or not shown.

SMILES | Insulin prom inh | Insulin prom up | WT yeast gro inh | Autophagy HCS | L major viab
O=C(NCc1cccnc1)c1ccc(CN2CCc3ccccc3C2)cc1 | -103 | x | -1 | i | 63*
O=C1NC(=S)S/C1=C\c1ccc(SCc2ccco2)o1 | x | x | 69* | i | -8
c1ccc(CCNc2nc(-c3ccccn3)cs2)cc1 | x | -0.98 | 65 | i | 100*
Oc1oc(C=Nc2ccc(F)cc2F)c2ccccc12 | -75 | 0.18 | 11 | i | -3
CC1CN(S(=O)(=O)c2cccc(C(=O)OCc3cc(=O)oc4cc(O)ccc34)c2)CC(C)O1 (stereo not drawn) | -55 | -0.96 | -1 | i | 96*
COc1cc(NC(=O)Cn2nnc(-c3ccccc3N)n2)cc(OC)c1 | 3 | 0.56 | 0 | i | 55*
O=C(OCCN1CCCCC1)c1ccccc1Cl | x | -0.34 | -26 | i | 1
CC1(C(=O)N(Cc2ccccc2)Cc2ccccc2)CC1(Br)Br (stereo not drawn) | -121 | 0.1 | 83* | i | 6
COc1ccc(NS(=O)(=O)c2ccc(OC)c(N(C)S(=O)(=O)c3ccc(Cl)cc3)c2)cc1 | x | u | -2 | i | 100*
CN(C)c1ccc(-c2nc3ccccc3c(=O)[nH]2)cc1 | x | 0.06 | x | x | x
COc1ccc(Cl)cc1NC(=S)NCCc1c[nH]c2ccccc12 | x | 0.44 | -3 | i | 2
CCc1cccc(C)c1NC(=O)CO/N=C(\C)c1cc2ccccc2o1 | -38 | 0.27 | 8 | i | 70*
O=C(N/C=C/c1ccc(Cl)cc1)NCc1ccc(Cl)cc1 | 7 | -1 | 6 | i | 60*
CCOc1cccc(OCCOCCN2CCCC2)c1 | x | -0.09 | -7 | i | -6
COc1ccc(C(CCNC(C)c2ccccc2)c2ccc(F)cc2)cc1 (stereo not drawn) | x | x | 59* | i | 100*
O=C(COc1ccccc1)NCC(=O)NC1CCCCC1 | 25 | -0.45 | -4 | i | -4
Cc1ccc(N(C)S(=O)(=O)c2cccc(C(=O)Nc3nc4ccccc4[nH]3)c2)cc1 | 12 | x | 30 | i | 90*
Cc1ccc(-c2[nH]c3ccccc3c2SCCNC(=O)c2ccc(S(=O)(=O)N3CCOCC3)cc2)cc1 | -46 | 0.55 | -1 | i | 99*
[NH-]c1ncnc2c1N=C[N+]2=CC=CCO | x | 0.26 | x | x | x
O=C(c1ccccc1F)N(Cc1ccc2c(c1)OCO2)Cc1cc2cc3c(cc2n2nnnc12)OCO3 | -37 | -0.46 | 2 | i | 87*
NS(=O)(=O)c1ccc(NC(=O)c2ccccc2C(=O)N2CCCCC2)cc1 | -17 | -0.24 | -11 | i | -3
COc1cccc(C2CC(c3c(Cl)cccc3Cl)n3nc(N)nc3N2)c1 (stereo not drawn) | x | -0.65 | -1 | x | -1
O=c1ccn(CCc2c[nH]c3ccccc23)c2c1CCCC2 | x | -0.34 | -4 | i | 2
C=CCSc1nc(-c2ccc(OC)cc2)c(C#N)c(=O)n1CC=C | x | -1.3 | 18 | i | 22
CCc1nnc(NC(=O)CSc2nc(C)c3c(c2C#N)CCCC3)s1 | 85* | -0.98 | -1 | i | -1
SMILES | Insulin prom inh | Insulin prom up | WT yeast gro inh | Autophagy HCS | L major viab
CN(C)CCCN1C(=O)C2CCc3[nH]c4ccccc4c3C2C1=O (stereo not drawn) | x | 0.46 | 6 | i | -5
O=C(CSc1nc2ccccc2c(=O)n1-c1ccc(F)cc1)Nc1ccc(Cl)c(S(=O)(=O)N2CCOCC2)c1 | 33 | -0.21 | -8 | i | 95*
O=C(CCn1c(=O)[nH]c2ccccc2c1=O)N1CCN(c2cccc(C(F)(F)F)c2)CC1 | x | 1.8 | 1 | i | -4
O=C(/C=C/c1ccc(-c2ccccc2[N+](=O)[O-])o1)c1ccco1 | x | -0.22 | 57 | i | 59*
Brc1cccc(OCCn2ccnc2)c1 | x | 0.44 | 0 | i | 15
O=C(NC(NCc1cccnc1)C(Cl)(Cl)Cl)c1cccc2ccccc12 (stereo not drawn) | -71 | -0.33 | -3 | i | 84*
O=C(NN1C(=O)C2C3CCC(O3)C2C1=O)c1ccco1 (stereo not drawn) | 17 | 0.35 | -15 | i | -4
O=C(Nc1ccccc1-c1ccccc1)NC1CC2CCCC(C1)N2CCc1ccccc1 (stereo not drawn) | x | -0.22 | -19 | i | 72*
CC1(C)CC(=O)C2=C(C1)N(CC1CCCO1)C(=O)C2(NC(=O)c1cccnc1)C(F)(F)F (stereo not drawn) | x | 0.59 | -8 | i | -7
CC1=CC(C)(C)N(C(=O)c2ccc(F)cc2)c2cc3c(cc21)OCO3 | x | x | 71* | i | 36
O=C(Nc1ccccc1-c1ccccc1)NC1CC2CCCC(C1)N2Cc1ccc(F)cc1 (stereo not drawn) | x | -0.33 | -6 | i | 69*
S=C1NCN(Cc2cccnc2)CN1Cc1ccccc1 | x | -0.28 | x | x | x
CCOC(=O)C1CCN(C(=O)C23CC4CC(CC(C4)C2)C3)CC1 | -26 | 0.72 | 4 | i | 104*
Cn1c(N)c(C(=O)CSc2nc3ccccc3[nH]2)c(=O)n(C)c1=O | x | 0.32 | x | x | x
Cc1ccc(Nc2nc3c(c(=O)[nH]2)CCCC3)cc1 | 19 | 0.14 | -10 | i | 13
Cc1ccc(-n2c3nc(=O)[nH]c(=O)c-3cc3cc([N+](=O)[O-])ccc32)cc1 | 63 | 0.8 | 5 | i | 95*
O=c1c2ccc([N+](=O)[O-])cc2ncn1CCOc1ccc(Cl)cc1 | x | x | 25 | i | 20
CSc1ccccc1C(=O)C1CCCN(C(=O)c2csnn2)C1 (stereo not drawn) | 10 | x | -2 | i | -4
Cc1ccc(SCCNC(=O)c2ccc(C)c(S(=O)(=O)Nc3ccccc3C)c2)cc1 | x | -0.63 | -9 | i | 99*
CC(Oc1ccc(Cl)cc1Cl)C(=O)NCCN1CCOCC1 (stereo not drawn) | -27 | 0.02 | 25 | i | 79*
CN1CCc2c(n(CC(O)CNCc3ccccc3)c3ccccc23)C1=O (stereo not drawn) | x | -0.23 | 1 | i | 22
CN(/N=C/c1ccncc1)C1=NS(=O)(=O)c2ccccc21 | x | -0.15 | 13 | i | 6
N#CC1=C(SCC(=O)NCc2ccccc2)NC(=O)CC1c1ccco1 (stereo not drawn) | -39 | -0.85 | 11 | i | 1
Cc1cc(Nc2nn(C)c(N)c2C#N)ccc1F | x | 6* | 6 | i | -7
Cc1ccc(N2C=Nc3ccc(C)c4nc(C)cc2c34)cc1 | 85* | 0.02 | -22 | i | 23
COCCn1c(CN2CCc3ccccc3C2)nc2c1c(=O)n(C)c(=O)n2C | 12 | -0.62 | 9 | i | 4
O=C(Nc1nc2ccccc2n1Cc1ccccc1)c1ccco1 | -3 | 0.37 | 14 | i | 73*
CCN(Cc1ccccc1)C(c1cccc(C#N)c1)c1nnnn1C(C)(C)C (stereo not drawn) | -118 | -0.45 | 27 | i | 25
COc1ccc(-c2csc(NC(=O)COc3ccc(N(C)S(=O)(=O)c4ccc(C)cc4)cc3)n2)cc1 | -22 | -0.13 | -5 | i | 95*
